An excerpt weighted towards active compounds, which were near 5.1% of everything screened.
JMJD2E inh – inhibitors of human JMJD2E histone demethylase | AID 2147 | Potency, µM (top dose mostly 57.1 µM), for inactives: top-dose activity change, negative = inhibition, hits mostly inhibitors | JMJD2E catalytic domain, FDH-coupled NADH fluorescence (FDH is formaldehyde dehydrogenase) | actives 1.6% (n = 230,000) | B2RXH2; active = well fitted inhibition curve with a large enough effect, not every such curve was filed as active; inconclusive = small, poorly fitted or top-dose-only effect, or another doubt; inactive = no such curve, though single readings can be large or run the other way;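 also: potency is read from the fitted curve at half-maximal effect; 0% = wells with enzyme and -100% = buffer wells without enzyme; nearly all actives have a fitted effect of over 50% in size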
Target sequence (B2RXH2 1-337 limits assumed): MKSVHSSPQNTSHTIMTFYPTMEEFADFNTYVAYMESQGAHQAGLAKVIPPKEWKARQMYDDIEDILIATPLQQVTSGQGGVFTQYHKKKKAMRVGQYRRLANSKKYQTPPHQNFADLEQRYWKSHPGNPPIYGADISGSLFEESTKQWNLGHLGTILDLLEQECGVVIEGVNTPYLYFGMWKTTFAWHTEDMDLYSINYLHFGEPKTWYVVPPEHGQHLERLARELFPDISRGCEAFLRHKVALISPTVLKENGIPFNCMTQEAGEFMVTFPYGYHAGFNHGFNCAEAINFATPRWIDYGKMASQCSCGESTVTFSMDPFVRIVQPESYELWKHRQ
PNC assembly inh – blocks assembly of the perinucleolar compartment; PC3M PTB-GFP, PNC prevalence imaging, 16 h; hits give low values; activity change (PNC), negative = inhibition, % at 10 µM; actives 3.1% (n = 140,000); AID 2417;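 active = readout at or below -70, meaning at least 70% loss of cells showing the perinucleolar compartment, a nuclear body marking cancer cells; inconclusive = readout between -30 and a set limit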;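 also: plate controls were DMSO wells for no effect and camptothecin positive control wells for full effect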
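Read-out is percentage of cells bearing a perinucleolar compartment, from automated 20x imaging of fixed, Hoechst-stained PC3M PTB-GFP cells. Cells were seeded 4 h, then exposed 16 h to compound (23 nl of library stock) in duplicate plates.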
Tau ThT inhib – inhibitors of human tau fibril formation, thioflavin T binding. P10636. recombinant tau K18 P301L, heparin-induced fibrillization, ThT fluorescence. Potency, µM (highest dose often 57.4 µM), for inactives: top-dose activity, negative = inhibition, usual class: inhibitors. actives 2.1% (n = 270,000); also: potency is read from the fitted curve at half-maximal effect; nearly all actives have a fitted effect of over 55% in size
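Fibril formation assay: tau K18 P301L at 15 uM with trace Alexa 594 label, heparin inducer 20 uM, pH 7 sodium acetate buffer, 37 C for 6 hr; endpoint ThT signal.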
Tau fluor counter – counter-screen for tau fibril formation inhibitors; Potency, µM (titrated, usually from 57.7 µM), for inactives: top-dose activity change, negative = decrease; AID 1463; tau K18 P301L (four-repeat tau fragment) Alexa594 fluorescence, heparin fibrillization; actives 0.93% (n = 280,000); also: potency is read from the fitted curve at half-maximal effect; nearly all actives have a fitted effect of over 55% in size
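Human K18 P301L tau (15 uM unlabeled plus 0.24 uM Alexa 594-labeled, final) in 100 mM sodium acetate pH 7 was mixed with compound and 20 uM heparin and incubated 6 hr at 37 C.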
NPSR antagonist – blocks cAMP signaling of the human neuropeptide S receptor; Potency, µM (series often up to 38.3 µM), without a hit: at the top dose activity change, negative = inhibition, most hits filed as inhibitors; Q6W5P4; CHO-NPSR cells, cAMP TR-FRET, antagonist mode; actives 1% (n = 220,000); also: potency is read from the fitted curve at half-maximal effect; nearly all actives have a fitted effect of over 50% in size
Target sequence (Q6W5P4 whole entry, looked up): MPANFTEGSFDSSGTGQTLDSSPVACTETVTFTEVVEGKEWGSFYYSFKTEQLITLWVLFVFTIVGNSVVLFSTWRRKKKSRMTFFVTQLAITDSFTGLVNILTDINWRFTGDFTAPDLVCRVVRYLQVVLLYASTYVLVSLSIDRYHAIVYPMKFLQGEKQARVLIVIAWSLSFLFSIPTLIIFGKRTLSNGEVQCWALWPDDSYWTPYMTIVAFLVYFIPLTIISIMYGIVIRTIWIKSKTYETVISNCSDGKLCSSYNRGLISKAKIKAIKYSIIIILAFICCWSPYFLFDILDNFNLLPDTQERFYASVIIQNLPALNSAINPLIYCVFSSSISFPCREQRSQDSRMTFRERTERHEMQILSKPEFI
Tau fibril FP – blocks human tau fibril formation measured by polarization; actives 0.39% (n = 280,000); P10636; K18 P301L tau heparin fibrillization, Alexa594 FP, 6 h; Potency, µM (highest dose often 57.7 µM), for inactives: at the top dose activity, negative = inhibition, actives largely listed as inhibitors; AID 1468; also: potency is read from the fitted curve at half-maximal effect; nearly all actives have a fitted effect of over 55% in size
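Steps: dispense K18 P301L tau (15 uM plus 0.24 uM Alexa 594 tracer, final) in pH 7 sodium acetate; add compound; add heparin (20 uM final); incubate 6 hr, 37 C; add ThT (30 uM final); after 1 hr ambient, read FP.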
The depositor's hits bear a star; u = inconclusive; x = not tested or not shown; [ ] = dose if it differs, or a comment. Unless noted, calls follow the shape of the dose curve; as a rule, active = well fitted curve in the direction sought with a large enough effect; inconclusive = small, poorly fitted or top-dose-only effect, or another doubt; inactive = no such curve, though single readings can be large; an effect the other way counts as inactive or inconclusive. Unless noted, % is scaled to controls: 0 for no effect and ±100 for the full control effect.

SMILES	JMJD2E inh	PNC assembly inh	Tau ThT inhib	Tau fluor counter	NPSR antagonist	Tau fibril FP
CC(=O)c1sc(N/N=C\c2ccc(Br)cc2)nc1C	u	49	u	u	-26%	u
Cc1cccc(NC(=O)C2CCCN2S(=O)(=O)c2ccc3nc(-c4ccccc4)[nH]c3c2)c1 (stereo unspecified)	x	x	1%	20µM*[quencher]	x	u
O=C(Nc1cc(Sc2nc3ccccc3s2)cc([N+](=O)[O-])c1)c1ccccc1	-9%	90	0%	4µM*[quencher]	-36%	5%
CCOC(=O)c1c(C)oc2nc(C)nc(N3CCN(c4cc(Cl)ccc4C)CC3)c12	x	x	u	-11%	x	-9%
CC1CC(=O)c2c(cc3c(-c4c(O)cc(O)c5c(O)c6c(cc45)OC(C)CC6=O)c(O)cc(O)c3c2O)O1 (stereo unspecified)	8.9µM*	x	u	u	u	u
COc1ccccc1NC(=O)N1CC=C(c2c[nH]c3ccccc23)CC1	x	x	u	u	x	4%
Cc1[nH]nc(-c2ccc(OCc3cnn(-c4ccccc4)c3)cc2O)c1Oc1ccc(F)cc1	u	32	3%	u	-29%[46.1 µM]	u
O=C(Nc1cc(Cl)cc(Cl)c1)c1ccc(F)c(S(=O)(=O)NC2CCCC2)c1	x	x	1%	u	x	10µM*
O=C(CNC(=O)c1cccs1)NCC(=O)OCc1ccccc1Cl	-4%	-83*	1%	-6%	10%[46.1 µM]	-1%
Cc1cc(C)n(-c2nc3sc4c(c3c3nnc(SCC(N)=O)n23)CC(C)(C)OC4)n1	u	-100*	-1%	-3%	-5%[46.1 µM]	5%
COc1cccc(=O)c2c(C)n(-c3ccc(C(=O)O)cc3)c(C)c12	u	x	16µM*	-14%	-11%	u
COc1ccccc1N1CCN(S(=O)(=O)CCNC(=O)Cc2ccc(Cl)cc2)CC1	x	x	3%	-7%	x	10%
CC(=O)O[C@H]1C2OC(=O)C(C)=C2[C@@H]2OC(=O)[C@]3(CCC4OC41C)OC23 (stereo partly specified)	2%	-119*	u	-15%	-2%	u
CCCCCCn1c(CN2CCN(C(=O)c3ccco3)CC2)nc2c1c(=O)n(C)c(=O)n2C	-5%	-122*	-9%	0%	-23%[46.1 µM]	13%
O=C(Nc1nnc(SCC(=O)N2CCOCC2)s1)c1ccccc1	-7%	-89*	1%	-4%	-12%	4%
Cc1ccc(C)c(N2CCN(C(=O)Nc3cn(CC(C)C)c(=O)c4ccccc34)CC2)c1	x	x	u	-17%	x	3%
O=C(CN1CCN(CC(=O)Nc2ccccc2Cl)CC1)Nc1ccc2c(c1)OCCO2	4%	-100*	-15%	-14%	-15%[46.1 µM]	7%
CCc1cc2c(cc3c(=O)n(CC(=O)NC(C)c4ccccc4)ncn32)s1 (stereo unspecified)	x	x	-11%	-4%	x	-7%
O=C(NCC1CCCO1)c1cc2ccccc2[nH]1 (stereo unspecified)	u	-123*	-6%	-5%	18%[7.67 µM]	0%
CN(C)c1ccc(NC(=O)CN2CCN(CC(=O)Nc3ccc(Br)cc3)CC2)cc1	x	x	-11%	-20%	x	u
COc1ccc(/C=N/NC(=O)CCn2c3ccccc3c3ccccc32)cc1O	-3%	-11	u	18µM*[quencher]	-1%[46.1 µM]	-10%
COc1cc(O)c(/C=N/NC(=O)c2ccncc2)c(OC)c1[N+](=O)[O-]	22µM*	x	u	-7%	-16%	13%
COC(=O)c1cn(C)c2ccc(S(=O)(=O)N3CCCC3)cc2c1=O	-27%	-109*	-15%	-7%	-7%[46.1 µM]	-2%
COC(=O)Cc1nnc(NC(=O)c2ccccc2)s1	6%	-95*	-3%	4%	u	2%
CCCCCCCCCCCCCCCCCCOC[C@@H](O)COP(=O)([O-])OCC[N+](C)(C)C	-1%	x	-12%	-10%	x	1%
SMILES	JMJD2E inh	PNC assembly inh	Tau ThT inhib	Tau fluor counter	NPSR antagonist	Tau fibril FP
Cc1ccc(C(=O)Nc2ccc3oc(-c4ccccc4C)nc3c2)cc1	x	x	u	-23%	x	u
Cc1ccc2nc(N3C(=O)C(O)=C(C(=O)c4cc5ccccc5o4)C3c3cccs3)sc2c1 (stereo unspecified)	-6%	u	u	-14%	2%[46.1 µM]	2%
COc1cc(OC)c(NC(=O)N2CCc3c(sc4c3CCCC4)C2c2ccccc2)cc1Cl (stereo unspecified)	x	x	2%	-10%	x	14%
CCOc1ccc(-c2cc(C(=O)NCc3ccc(OC)cc3)c3c(-c4ccc(F)cc4)[nH]nc3n2)cc1	x	x	6%	0%	x	-9%
CCSc1sccc1C1C(C#N)=C(N)N(c2cccnc2)C2=C1C(=O)CC(C)(C)C2 (stereo unspecified)	-3%	-6	-10%	-4%	8%[46.1 µM]	6%
CCCCCCCCCCCCCCCCCC(=O)OCC(C)O (stereo unspecified)	x	x	14µM*	u	x	u
C/C(N)=C(/C#N)C(=O)COC(=O)c1cccc2ccccc12	-2%	31	-3%	u	8%	-14%
Cc1nn(CCO)c2nc(-c3cccs3)cc(C(F)(F)F)c12	u	-11	-11%	-5%	11%	2%
Cc1ccsc1C(=O)Nc1ccc(F)c([N+](=O)[O-])c1	-10%	-81*	-3%	3%	-1%	4%
CCN(CC)S(=O)(=O)c1ccc(N/N=C/c2ccc(O)cc2)nc1	u	x	u	u	-20%	u
Nc1cc(Br)c(N)c(Br)c1	5%	-93*	u	-20%	-6%[7.67 µM]	8%
CCc1ccccc1NC(=O)Cn1nnc(-c2nc(-c3ccc(C)cc3)no2)c1N	x	x	16%	9%	x	-7%
Oc1ccc(/C=N/NC(=S)Nc2cccnc2)c(O)c1O	2.2µM*	x	1.6µM*	11µM*[quencher]	-9%	2µM*
COc1ccc(-c2cc(C(F)(F)F)nc(SCCC(=O)Nc3cccc(OC)c3)n2)cc1	x	x	-13%	u	x	u
Cc1ccc(OCC(=O)N/N=C\c2ccc(-c3cccc(C(=O)O)c3)o2)c(C)c1	4%	-2	7.9µM*	-23%	-24%	5%
O=C(CSc1ccccc1)NCc1ccc2c(c1)CCN2C(=O)c1ccc(Cl)cc1	x	x	-3%	14%	x	5%
